# Values joined by “and” are separate entries in the source; they are usually repeats but may differ in a detail not shown here. Equal values may be shown once. Records with an inconclusive call do not appear. Where a call stands in place of a potency, no number is given. Active and inactive are the calls of the source. The call rests on the fitted dose curve; in most records, active means well fitted inhibition curve with a large enough effect in the repeat runs; inconclusive means weak or mixed curves; inactive means no such curve, though single readings can be large or run the other way.
# Biological target: Cytochrome P450 1A2 (Homo sapiens) (UniProt P05177)
# Assay: Cytochrome P450 Family 1 Subfamily A Member 2 (CYP1A2) small molecule antagonists: luciferase reporter qHTS assay (AID 1671199); further: nearly all actives have a fitted effect of over 50% in size
# Details: P450-Glo CYP1A2 enzyme, luciferin luminescence, 1 h; series mostly up to 115 µM
# Text: National Center for Advancing Translational Sciences [NCATS]
# U.S. Environmental Protection Agency [EPA]
# National Institutes of Environmental Health Sciences [NIEHS]
# National Toxicology Program [NTP]
# U.S. Food and Drug Administration [FDA]
# Cytochrome P450 (CYP) enzymes are membrane-bound hemeproteins that play a key role in metabolism of drugs and xenobiotics. Evaluation of the effect of chemicals on CYP isozymes is useful to minimize the adverse drug reactions and toxicities in drug development process. Tox21 chemicals were tested for their effect on CYP enzyme activities by using P450-Glo (TM) screening systems (Promega Corporation, Madison, WI). These systems provide a luminescent method containing proluciferin substrates and are converted to luciferin products by CYP isozymes. The luciferin products formed are detected with a luciferin detection reagent, and the amount of light produced is proportional to CYP activity. P450-Glo (TM) CYP1A2 screening system (Catalog. No. V9770) was used to detect the compounds that interfere in CYP1A2 activity. The positive control compound used for CYP1A2 assay is furafylline (Sigma-Aldrich, St. Louis, MO).
# Tox21 Assay Protocol Summary:
# Two ul of enzyme-substrate mix was dispensed into medium binding white/solid 1536-well plates (Greiner Bio-One North America Inc., Monroe, NC) using a BioRaptr Flying Reagent Dispenser (FRD, Beckman Coulter, Brea, CA). Compounds dissolved in DMSO and positive control (furafyllline) were transferred to the assay plates at 23 nl using a Pintool station (Wako, San Diego, CA). The assay plates were incubated at room temperature for 10 min. Then 2 ul of NADPH regeneration solution was added to each well of the assay plates using an FRD and incubated at room temperature for 1 h. The reaction was stopped by adding 4 ul of detection reagent using an FRD and after 20 min incubation at room temperature the luminescence signal was measured using a ViewLux plate reader (Perkin Elmer, Shelton, CT). Data were expressed as relative luminescence units.
# Potency means the concentration at half of the fitted maximal effect.
# Chain of Cytochrome P450 1A2 (Homo sapiens) (P05177 whole entry, looked up): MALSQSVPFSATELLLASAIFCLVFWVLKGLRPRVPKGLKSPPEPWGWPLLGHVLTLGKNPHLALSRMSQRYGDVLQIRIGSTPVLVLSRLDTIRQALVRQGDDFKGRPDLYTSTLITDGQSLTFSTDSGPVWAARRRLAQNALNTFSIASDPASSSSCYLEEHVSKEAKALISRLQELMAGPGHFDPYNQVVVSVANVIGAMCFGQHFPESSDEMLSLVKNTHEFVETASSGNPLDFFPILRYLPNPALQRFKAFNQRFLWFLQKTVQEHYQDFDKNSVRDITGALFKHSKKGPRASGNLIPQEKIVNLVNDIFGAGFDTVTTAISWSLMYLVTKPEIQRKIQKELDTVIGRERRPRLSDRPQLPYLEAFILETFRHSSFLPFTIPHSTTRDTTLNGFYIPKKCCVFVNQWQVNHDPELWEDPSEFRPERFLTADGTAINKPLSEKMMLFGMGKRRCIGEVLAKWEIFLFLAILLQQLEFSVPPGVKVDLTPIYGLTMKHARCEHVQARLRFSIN
row,SMILES,Potency
1,O=C1c2ccccc2C(=O)N1SC(Cl)(Cl)Cl,24.8 µM (active) and 22.4 µM (active)
2,CC(C)(C)CC(C)(C)c1ccc(O)cc1,37.3 µM (active)
3,Nc1ccccc1C(=O)OCCc1ccccc1,7.13 µM (active) and 7.1 µM (active)
4,COc1ccccc1N1CCNCC1,inactive
5,O=P(OCC(Br)CBr)(OCC(Br)CBr)OCC(Br)CBr (stereo not given),7.19 µM (active) and 9.52 µM (active)
6,C=CCc1ccccc1O,31.7 µM (active)
7,CC[N+]1(C)CCCC(OC(=O)C(O)(c2ccccc2)c2ccccc2)C1 (stereo not given),inactive
8,CCCCC(CC)CO[N+](=O)[O-] (stereo not given),inactive
9,C=CC(=O)OCC,inactive
10,CC(C)OC(=O)Cc1ccccc1,35.9 µM (active)
11,C=CCSSCC=C,31.7 µM (active)
12,Cc1cccc(C)c1NC1=NCCCS1,inactive
13,OCC1CO1 (stereo not given),inactive
14,COP(=O)(OC)OC(Br)C(Cl)(Cl)Br (stereo not given),35.6 µM (active)
15,O=C(O)C(F)(F)C(F)(F)C(F)(F)C(F)(F)C(F)(F)C(F)(F)C(F)(F)C(F)(F)F,inactive
16,COC1=CC(=O)O[C@@H](/C=C/c2ccc3c(c2)OCO3)C1,3.41 µM (active)
17,CCCBr,inactive
18,OC[P+](CO)(CO)CO,inactive
19,O=C1NC(=O)C(=O)C(=O)N1,inactive
20,O=C(O)C(F)(F)C(F)(F)C(F)(F)C(F)(F)C(F)(F)F,inactive

row,SMILES,Potency
1,COC(=O)Cc1ccccc1,inactive
2,CCc1cnc(C2=NC(C)(C(C)C)C(=O)N2)c(C(=O)O)c1 (stereo not given),inactive
3,CC(C)(C)OOC(C)(C)CCC(C)(C)OOC(C)(C)C,inactive
4,CC(C)(C)NCC(O)c1ccccc1Cl (stereo not given),inactive
5,Cc1ccc2c(C)cccc2c1,inactive
6,OCCCl,inactive
7,CC(CC(C(N)=O)(c1ccccc1)c1ccccc1)N(C)C (stereo not given),inactive
8,CC(O)CN1CCN(CC(=O)[O-])CCN(CC(=O)[O-])CCN(CC(=O)[O-])CC1.[Gd+3] (stereo not given),inactive
9,CCCC[N+]1(C)[C@@H]2CC(OC(=O)[C@H](CO)c3ccccc3)C[C@H]1[C@@H]1O[C@@H]12 (stereo not given in full),inactive
10,CC(Oc1cccc(Cl)c1)C(=O)O (stereo not given),inactive
11,C=C(C)C(=O)OCCCCOC(=O)C(=C)C,25.2 µM (active)
12,CCCN(CCOc1c(Cl)cc(Cl)cc1Cl)C(=O)n1ccnc1,129 nM (active) and 224 nM (active)
13,CCN(C(C)=O)c1cccc(-c2ccnc3c(C#N)cnn23)c1,inactive
14,CC1(C)CC(=O)CC(C)(C)N1[O],inactive
15,Nc1ccccc1C(=O)OCC(O)CO (stereo not given),inactive
16,C[C@H](N)[C@H](O)c1ccc(O)c(O)c1,inactive
17,Cc1cnc(C2=NC(C)(C(C)C)C(=O)N2)c(C(=O)O)c1 (stereo not given),inactive
18,C[N+]1(CCC(C(N)=O)(c2ccccc2)c2ccccc2)CCCCC1,inactive
19,CN1C[C@H](C(=O)N[C@]2(C)O[C@@]3(O)[C@@H]4CCCN4C(=O)[C@H](Cc4ccccc4)N3C2=O)C=C2c3cccc4[nH]cc(c34)C[C@H]21,20.1 µM (active)
20,Nc1cccc2ccccc12,10.1 µM (active) and 5.64 µM (active)

# Reference: PubChem BioAssay (Tox21)
